Inconclusive results are not listed. Calls of active or inactive are those of the source. The calls were made as follows: active = hit-call score of the fitted dose curve at least 0.9, where 1 is the maximum; inconclusive = response in the unintended direction; inactive = score below 0.9.
Experiments:
[1] = target: Androgen Receptor/SRC-1 Co-activator, AR (gene 367) (UniProt P10275); test: OT_AR_ARSRC1_0960: Odyssey Thera (OT) 16-hour HEK293T Protein-Complementation Assay for Androgen Receptor/SRC-1 Co-activator (AID 2283353);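 also: actives raise the signal above DMSO so potency reflects increased AR and SRC-1 complex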
Chain of Androgen Receptor/SRC-1 Co-activator, AR (gene 367) (P10275 whole entry, looked up, the tested form may be a part): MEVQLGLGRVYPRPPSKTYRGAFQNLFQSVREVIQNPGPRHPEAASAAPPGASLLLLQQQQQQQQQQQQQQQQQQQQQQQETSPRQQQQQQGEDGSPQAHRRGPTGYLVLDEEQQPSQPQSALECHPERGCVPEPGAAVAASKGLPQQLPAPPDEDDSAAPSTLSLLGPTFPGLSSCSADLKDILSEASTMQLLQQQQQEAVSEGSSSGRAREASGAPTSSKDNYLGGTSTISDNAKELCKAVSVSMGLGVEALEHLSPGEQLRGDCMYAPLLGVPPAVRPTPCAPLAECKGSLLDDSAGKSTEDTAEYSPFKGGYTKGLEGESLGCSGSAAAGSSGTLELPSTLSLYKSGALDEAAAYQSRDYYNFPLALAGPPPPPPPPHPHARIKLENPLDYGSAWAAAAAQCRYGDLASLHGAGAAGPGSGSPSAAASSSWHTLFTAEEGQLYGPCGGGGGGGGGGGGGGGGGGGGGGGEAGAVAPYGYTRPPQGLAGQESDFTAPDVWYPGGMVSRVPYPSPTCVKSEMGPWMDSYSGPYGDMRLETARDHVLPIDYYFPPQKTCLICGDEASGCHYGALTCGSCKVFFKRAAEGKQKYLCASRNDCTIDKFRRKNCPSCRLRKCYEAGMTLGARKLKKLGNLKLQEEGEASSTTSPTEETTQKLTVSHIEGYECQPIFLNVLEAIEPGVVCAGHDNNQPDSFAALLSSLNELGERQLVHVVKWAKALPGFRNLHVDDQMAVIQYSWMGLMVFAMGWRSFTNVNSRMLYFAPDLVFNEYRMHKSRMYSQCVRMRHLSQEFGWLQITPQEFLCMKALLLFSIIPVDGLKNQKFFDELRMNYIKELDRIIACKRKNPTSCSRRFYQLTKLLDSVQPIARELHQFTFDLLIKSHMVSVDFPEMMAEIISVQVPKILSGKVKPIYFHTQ
In short: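 Stable HEK293T line carries AR and SRC-1 each linked to a Venus fragment; chemicals are applied for 16 h, cells imaged at two wavelengths, and the 488 nm nucleus/cytoplasm ratio is taken as the signal, rising relative to DMSO.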

[2] = target: Androgen Receptor/SRC-1 Co-activator, AR (gene 367) (UniProt P10275); test: OT_AR_ARSRC1_0480: Odyssey Thera (OT) 8-hour HEK293T Protein-Complementation Assay for Androgen Receptor/SRC-1 Co-activator (AID 2283354);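 also: hits raise the complementation signal above DMSO so AC50 marks enhancers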
In short: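 Reconstituted split-Venus YFP signal from AR–SRC-1 interaction, read by imaging 8 h post-dose in stable HEK293T lines. The 488 nm nucleus-to-cytoplasm ratio (≥400 cells/image) was fitted upward against DMSO.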

[3] = target: Estrogen receptor beta (Homo sapiens) (UniProt Q92731); test: OT_ER_ERbERb_0480: Odyssey Thera (OT) 8-hour HEK293T Protein-Complementation Assay for Estrogen Receptor-beta/-beta Homodimer (AID 2283357);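 also: active means signal gain over DMSO baseline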
Chain of Estrogen receptor beta (Homo sapiens) (Q92731 whole entry, looked up, the tested form may be a part): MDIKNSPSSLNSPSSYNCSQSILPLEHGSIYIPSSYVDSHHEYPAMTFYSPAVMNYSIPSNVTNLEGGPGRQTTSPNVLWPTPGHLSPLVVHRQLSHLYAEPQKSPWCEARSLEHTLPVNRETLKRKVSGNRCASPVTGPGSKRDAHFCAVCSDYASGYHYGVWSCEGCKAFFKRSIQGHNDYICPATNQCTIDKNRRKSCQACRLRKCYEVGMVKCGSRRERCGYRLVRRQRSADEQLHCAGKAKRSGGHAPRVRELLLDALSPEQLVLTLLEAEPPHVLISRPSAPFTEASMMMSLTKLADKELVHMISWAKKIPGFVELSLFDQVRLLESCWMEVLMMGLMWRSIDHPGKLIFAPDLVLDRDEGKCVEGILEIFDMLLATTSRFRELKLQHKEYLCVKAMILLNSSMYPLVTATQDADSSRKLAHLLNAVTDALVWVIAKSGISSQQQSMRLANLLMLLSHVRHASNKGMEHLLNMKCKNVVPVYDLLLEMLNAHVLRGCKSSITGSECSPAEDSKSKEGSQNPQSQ
In short: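 ER-beta LBD homodimer PCA stably expressed in HEK293T; 8 h compound exposure, then formaldehyde fixation and Draq5 staining. Gain in nuclear/cytoplasmic fluorescence intensity versus DMSO vehicle, read on laser scanning cytometer.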

[4] = target: Retinoic acid receptor alpha (Homo sapiens) (UniProt P10276); test: NVS_NR_hRAR_Antagonist: NovaScreen (NVS) Nuclear Receptor Binding Assay for human Retinoic Acid Alpha Receptor Antagonism (RAR) (AID 2283358)
Chain of Retinoic acid receptor alpha (Homo sapiens) (P10276 whole entry, looked up): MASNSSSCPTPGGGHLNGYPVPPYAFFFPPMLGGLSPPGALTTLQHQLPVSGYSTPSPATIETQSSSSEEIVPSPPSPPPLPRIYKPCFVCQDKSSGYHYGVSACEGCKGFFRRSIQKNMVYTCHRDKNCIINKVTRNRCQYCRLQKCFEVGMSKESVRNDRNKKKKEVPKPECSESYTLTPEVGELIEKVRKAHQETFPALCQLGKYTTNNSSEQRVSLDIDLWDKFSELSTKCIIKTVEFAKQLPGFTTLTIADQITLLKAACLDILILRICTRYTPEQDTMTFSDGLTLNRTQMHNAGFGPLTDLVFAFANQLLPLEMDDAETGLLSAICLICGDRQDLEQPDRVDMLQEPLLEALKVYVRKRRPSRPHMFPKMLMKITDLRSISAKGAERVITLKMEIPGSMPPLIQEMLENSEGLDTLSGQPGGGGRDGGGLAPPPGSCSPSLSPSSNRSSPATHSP
In short: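 RARalpha antagonism was read by TR-FRET as loss of binding signal versus DMSO, 2 h after chemical addition, in a biochemical format. Single-concentration duplicates (25 uM) were run first, and actives were retested in concentration series.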

[5] = target: Estrogen receptor (Homo sapiens) (UniProt P03372); test: OT_ER_ERaERa_1440: Odyssey Thera (OT) 24-hour HEK293T Protein-Complementation Assay for Estrogen Receptor-alpha/-alpha Homodimer (AID 2283349);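 also: hits raise fluorescence above DMSO for agonists and antagonists alike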
Chain of Estrogen receptor (Homo sapiens) (P03372 whole entry, looked up, the tested form may be a part): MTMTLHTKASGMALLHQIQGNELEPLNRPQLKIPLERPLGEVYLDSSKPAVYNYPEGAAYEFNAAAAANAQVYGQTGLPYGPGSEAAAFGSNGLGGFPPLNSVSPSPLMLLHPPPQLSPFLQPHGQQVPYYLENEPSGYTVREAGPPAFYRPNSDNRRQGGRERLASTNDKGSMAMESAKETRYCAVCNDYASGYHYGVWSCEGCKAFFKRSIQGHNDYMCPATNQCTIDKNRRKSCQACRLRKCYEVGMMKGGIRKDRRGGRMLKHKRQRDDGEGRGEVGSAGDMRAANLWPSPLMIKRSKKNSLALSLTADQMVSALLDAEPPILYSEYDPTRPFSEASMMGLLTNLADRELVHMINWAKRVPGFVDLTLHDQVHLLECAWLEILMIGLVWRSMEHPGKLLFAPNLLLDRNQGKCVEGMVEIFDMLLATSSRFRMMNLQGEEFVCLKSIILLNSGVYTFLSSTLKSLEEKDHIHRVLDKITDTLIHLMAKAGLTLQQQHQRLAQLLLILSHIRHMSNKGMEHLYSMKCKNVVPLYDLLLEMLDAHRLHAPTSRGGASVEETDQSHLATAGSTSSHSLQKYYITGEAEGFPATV
In short: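 HEK293T, stable ERα LBD (aa 310-547) homodimer PCA; 24 h compound exposure; mean fluorescence intensity (nuclear for agonists, nuclear plus cytoplasmic for antagonists) vs vehicle; positive fitting direction, DMSO baseline.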

[6] = target: Estrogen receptor (Homo sapiens) (UniProt P03372); test: OT_ER_ERaERa_0480: Odyssey Thera (OT) 8-hour HEK293T Protein-Complementation Assay for Estrogen Receptor-alpha/-alpha Homodimer (AID 2283351);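 also: rise in fluorescence from reassembled reporter fragments on ERα LBD homodimer in nucleus or whole cell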
In short: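 Cells were treated for 8 hours, then imaged on a laser scanning plate cytometer. Complementation of reporter fragments fused to the human ERα ligand-binding domain (residues 310-547) in HEK293T gave fluorescence, and gain of signal over vehicle was fitted.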

[7] = target: T1, Estrogen receptor (Homo sapiens) + Estrogen receptor beta (Homo sapiens) (UniProt P03372+Q92731); test: OT_ER_ERaERb_0480: Odyssey Thera (OT) 8-hour HEK293T Protein-Complementation Assay for Estrogen Receptor-alpha/-beta Heterodimer (AID 2283352)
T1 sequence (P03372 whole entry, looked up, the tested form may be a part): as above
T1 sequence (Q92731 whole entry, looked up, the tested form may be a part): as the sequence (Q92731 whole entry, looked up, the tested form may be a part) above
In short: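 Human HEK293T cells were treated for 8 hours and receptor heterodimerisation was detected through reconstitution of a fluorescent reporter split between ER-alpha and ER-beta ligand-binding domains. Activity was analysed as gain of signal against DMSO.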

[8] = target: T1, Estrogen receptor (Homo sapiens) + Estrogen receptor beta (Homo sapiens); test: OT_ER_ERaERb_1440: Odyssey Thera (OT) 24-hour HEK293T Protein-Complementation Assay for Estrogen Receptor-alpha/-beta Homodimer (AID 2283356);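 also: heteromer of ER alpha and ER beta binding domains; hits raise reporter fluorescence and both agonists and antagonists give an increase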
In short: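 24 h exposure; HEK293T PCA cells with ERα/ERβ LBD fragments; signal rise in nuclear or whole-cell fluorescence over vehicle.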

With `CC(C)[C@@H]1CC[C@@H](C)C[C@H]1O` the outcome [1] was “inactive”, the outcome [2] was “inactive” and the outcome [3] was “inactive”.
With `C[C@]12CC[C@@H]3c4ccc(O)cc4CC[C@H]3[C@@H]1C[C@@H](O)[C@@H]2O` the AC50 [3] was 0.552 µM (active).
`O=C1OC2(c3ccccc31)c1cc(I)c(O)c(I)c1Oc1c2cc(I)c(O)c1I` was tested, and the AC50 [4] was 19.7 µM (active).
In the case of `CCCCc1ccc2ccccc2c1S(=O)(=O)O`, the outcome [5] is reported as “inactive”, the outcome [6] is reported as “inactive” and the outcome [7] is reported as “inactive”. The outcome [1] was “inactive”, the outcome [2] was “inactive” and the outcome [8] was “inactive”. For the same molecule, the outcome [3] was “inactive”.
In the case of `c1cnc2c(c1)ccc1cccnc12`, the outcome [3] is reported as “inactive”.
`NS(=O)(=O)O` was tested, and the outcome [3] was “inactive”.
For `CCC(C)c1ccccc1O` (stereo unspecified), the outcome [3] was “inactive”.
`Cc1cc(C(C)(C)C)c(O)c(C(C)(C)C)c1` was tested, and the outcome [3] was “inactive”.
`CCCCCCCCCC=CCC1CC(=O)OC1=O` (stereo unspecified) was tested, and the outcome [5] was “inactive”, the outcome [6] was “inactive” and the outcome [7] was “inactive”. For the same molecule, the outcome [1] was “inactive”, the outcome [2] was “inactive” and the outcome [8] was “inactive”. For the same molecule, the outcome [3] was “inactive”.
For `CC(O)COc1ccccc1` (stereo unspecified), the outcome [1] was “inactive”, the outcome [2] was “inactive” and the outcome [3] was “inactive”.

— PubChem BioAssay (EPA / NIEHS)
